KDM5B inhibitor = Primary screen for KDM5B Histone Demethylases FDH-coupled qHTS; Lysine-specific demethylase 5B (Homo sapiens), Q9UGL1; KDM5B demethylase, FDH-coupled NADH fluorescence (FDH is formaldehyde dehydrogenase); Potency, µM (doses to about 57.7 µM), usual class: inhibitors; 220,000 compounds, 2.6% hits; AID 1347165, 2019; active = well fitted inhibition curve with a large enough effect; note: nearly all actives have a fitted effect of over 70% in size
Target sequence (Q9UGL1 whole entry, looked up): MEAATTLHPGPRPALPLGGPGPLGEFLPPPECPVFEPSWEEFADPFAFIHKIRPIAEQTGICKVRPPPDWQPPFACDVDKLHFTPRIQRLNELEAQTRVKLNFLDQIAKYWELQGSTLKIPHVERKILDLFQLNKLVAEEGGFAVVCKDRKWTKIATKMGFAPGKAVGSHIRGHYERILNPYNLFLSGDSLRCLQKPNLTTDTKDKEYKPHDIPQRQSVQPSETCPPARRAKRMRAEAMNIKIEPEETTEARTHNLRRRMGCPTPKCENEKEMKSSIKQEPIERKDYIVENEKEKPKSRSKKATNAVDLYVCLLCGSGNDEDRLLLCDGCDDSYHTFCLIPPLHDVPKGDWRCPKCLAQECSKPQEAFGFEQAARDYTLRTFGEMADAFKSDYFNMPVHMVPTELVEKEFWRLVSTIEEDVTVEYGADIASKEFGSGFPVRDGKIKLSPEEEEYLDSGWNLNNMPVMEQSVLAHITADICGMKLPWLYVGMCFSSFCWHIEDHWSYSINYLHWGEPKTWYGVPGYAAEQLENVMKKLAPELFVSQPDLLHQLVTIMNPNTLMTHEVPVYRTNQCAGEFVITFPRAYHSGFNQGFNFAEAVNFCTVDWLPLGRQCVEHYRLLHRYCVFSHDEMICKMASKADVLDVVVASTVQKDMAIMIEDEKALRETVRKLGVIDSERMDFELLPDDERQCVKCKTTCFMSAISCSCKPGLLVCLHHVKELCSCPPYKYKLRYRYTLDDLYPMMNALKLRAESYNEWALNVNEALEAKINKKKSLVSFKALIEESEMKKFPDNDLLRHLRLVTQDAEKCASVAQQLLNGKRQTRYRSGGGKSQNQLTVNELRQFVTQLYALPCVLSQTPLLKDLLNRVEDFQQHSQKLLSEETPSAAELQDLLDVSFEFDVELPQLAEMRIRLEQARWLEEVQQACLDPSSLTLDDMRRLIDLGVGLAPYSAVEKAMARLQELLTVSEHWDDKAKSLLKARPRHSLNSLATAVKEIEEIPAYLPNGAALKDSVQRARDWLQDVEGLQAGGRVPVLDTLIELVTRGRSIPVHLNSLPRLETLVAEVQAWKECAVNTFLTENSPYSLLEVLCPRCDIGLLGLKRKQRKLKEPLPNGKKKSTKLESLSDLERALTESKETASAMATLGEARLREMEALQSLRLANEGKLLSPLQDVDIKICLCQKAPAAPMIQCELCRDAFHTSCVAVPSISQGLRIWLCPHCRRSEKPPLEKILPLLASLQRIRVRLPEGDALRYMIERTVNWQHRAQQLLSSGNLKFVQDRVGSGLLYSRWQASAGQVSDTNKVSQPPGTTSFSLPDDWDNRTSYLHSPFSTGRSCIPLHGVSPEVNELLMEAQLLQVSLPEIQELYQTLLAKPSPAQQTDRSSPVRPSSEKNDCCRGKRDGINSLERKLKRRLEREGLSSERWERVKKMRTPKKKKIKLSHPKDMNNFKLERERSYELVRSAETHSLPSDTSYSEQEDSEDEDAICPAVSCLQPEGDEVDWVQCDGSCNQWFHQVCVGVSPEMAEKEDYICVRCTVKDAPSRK
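Coupled FDH/NAD⁺ fluorescence readout. KDM5BΔAP 200 nM final; compound titration, 10 min RT preincubation; substrate mix 12.5 µM H3K4me3, 25 µM 2-OG, 50 µM Fe(II), 100 µM ascorbate, 0.25 mM NAD⁺, 0.25 U/mL FDH; ΔRFU over 30 min.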
Each line names hits and unclear results; the compound was inactive in the other large screens. This excerpt belongs to a sample that is enriched for hits.

COc1ccc(-c2noc(-c3nc(-c4cc(OC)c(OC)c(OC)c4)no3)n2)cc1	none
O=C(/C=C/c1ccccc1OCc1cccnc1)c1ccc(O)cc1	none
CC1(COc2cccnc2)COc2ccc(C(=O)Nc3cccc(Cl)c3)cc2N1 (configuration not stated)	KDM5B inhibitor 14µM
COC(=O)c1[nH]c(C)c(/C(O)=C2\C(=O)C(=O)N(CCCn3ccnc3)C2c2ccccc2F)c1C (configuration not stated)	none
CCn1ccc(C(=O)N2CCC(c3cc(Cc4ccccc4)[nH]n3)CC2)n1	none
CCONC(=O)c1cccc(NC(C)=O)c1	none
O=C(NCc1cccc(F)c1)c1nc2c(o1)CCN(Cc1cccc(Cl)c1)CC2	KDM5B inhibitor 35.5µM
Cc1nccn1CCc1nc2cc(NC(=O)CC(C)C)ccc2n1C	none
O=C(Cn1ccn2nc(-c3ccc(F)cc3)c(CO)c2c1=O)NCc1ccc(Cl)cc1	none
O=C(Cc1c[nH]c2ncc(-c3ccccc3)cc12)NCc1ccncc1	KDM5B inhibitor 28µM
O=C(Cn1ccn2nc3c(c2c1=O)CCCC3)Nc1ccc2c(c1)OCO2	none
COc1cccc(-c2cc3c(=O)n(CCNC(=O)c4ccoc4)ccn3n2)c1	none
CN(C)C[C@@H]1CN(c2ncccn2)C[C@H]1NC(=O)c1ccc2cc[nH]c2c1	KDM5B inhibitor 25µM
CN(Cc1ccc(CN2CCCC(O)(CO)C2)o1)S(C)(=O)=O (configuration not stated)	none
O=C1N(Cc2ccc(Cl)cc2)CCCN1c1cccc(C(=O)N2CCc3ccccc32)c1	none
Cc1noc(-c2cccs2)c1C(=O)NC(C)CCc1ccccc1 (configuration not stated)	KDM5B inhibitor 28µM
Cn1c(=O)c2c(ncn2CC(=O)c2ccc3c(c2)CCC3)n(C)c1=O	none
O=C1CCN(C(=O)CCc2nc3ccccc3[nH]2)CCCCCCN1	none
CC(C)CCN1CC(Oc2ccc(F)c(F)c2)C1	none
CN(C)C(CNC(=O)c1cc2ccccc2oc1=O)c1ccc(C(C)(C)C)cc1 (configuration not stated)	none
Cc1c(C(=O)C(=O)NCc2ccc(F)cc2)c2ccccc2n1C	none
Cc1ccc(-n2nnnc2SCC(=O)N(Cc2ccco2)C2=CCCCC2)cc1	none
CC(=O)N1CCN(c2nc(-c3c(C)noc3C)cc3c2cc(-c2ccccc2)n3C)CC1	KDM5B inhibitor 40µM
COc1ccccc1C(=O)N1CCn2c(nn(-c3ccc(C(F)(F)F)cc3)c2=O)C1	KDM5B inhibitor 79µM
COc1ccnc(-c2nnc3ccc(N4C[C@@H](C)O[C@@H](C)C4)nn23)c1	none
COc1ccc(-c2cc(N3CCCC(NC(=O)c4ccc(OC)c(OC)c4)C3)n[nH]2)cc1 (configuration not stated)	none
O=C(O)c1ccc(-c2nnc3ccc(NC(=O)C4CCC4)cn23)cc1	KDM5B inhibitor 32µM
CCN(Cc1ccc2c(c1)OCO2)C(=O)c1cc2cc(Br)ccc2[nH]1	none
O=C1NCCCCCCN(C(=O)Nc2ccccc2)[C@H]2C[C@H](C(=O)N3CCc4ccccc4C3)C[C@@H]12	none
CCOC(=O)C1CCCN(c2ccc(C#N)cn2)C1 (configuration not stated)	none
COCC1(CNC(=O)c2cccc(OC)c2)C[C@@H](O)[C@@H](O)C1 (some centres not stated)	none
O=C(Nc1ccccc1Cl)C1CCN(c2ncnc3onc(-c4ccc(F)cc4)c23)CC1	none
O=C1CCN(S(=O)(=O)c2ccccc2)CCCN(S(=O)(=O)c2cccc(F)c2)CCN1	none
COc1ccc(C(=O)COC(=O)Cc2ccc(Cl)cc2Cl)cc1	none
Cc1cccc(-c2noc(-c3ccc(N4CCN(C)CC4)c([N+](=O)[O-])c3)n2)c1	none
COc1cccc(CNC(=O)CN2C(=O)N(c3cccc(C)c3)S(=O)(=O)c3ccccc32)c1OC	none
COc1ccc(-c2coc3cc(OCCN4CCN(C)CC4)ccc3c2=O)cc1	none
COc1ccc(Cl)cc1C(=O)NCc1nnc2ccc(-c3ccccc3)nn12	KDM5B inhibitor 25µM
NC(=O)C(=O)Nc1ccccc1C(=O)NCc1ccncc1	none
CCCCn1c(Cn2ccnc2C)nc2cc(NC(=O)c3ccccc3C)ccc21	none
COc1ccccc1C(=O)N1CCC(Oc2ncccc2C(=O)N2CCCCC2)C1 (configuration not stated)	none
O=C(Nc1ccc(F)cc1)C1CC(=O)N(C2CC2)C1 (configuration not stated)	none
O=c1cc(N2CCOCC2)oc2c(-c3cncnc3)nccc12	KDM5B inhibitor 25.1µM
COCCN1CC(CO)C2(CCN(Cc3cccc(Cl)c3)CC2)C1 (configuration not stated)	none
C=CCCC(CN1CCCOCC1)Oc1ccc(C#N)cn1 (configuration not stated)	none
COc1cc(C)c2c(c1C)C[C@H]([C@H](C)C(=O)O)CC2	none
O=C(Nc1cccc(F)c1)Nc1ccc2n(c1=O)C[C@H]1C[C@@H]2CN(C(=O)c2ccc(F)cc2)C1	KDM5B inhibitor 28µM
Cc1ccc(C(=O)N2CCC(N3CCCNC3=O)CC2)cc1	none
COC(=O)/C(C#N)=C\c1cc(Br)ccc1OCc1c(Cl)cccc1Cl	none
Cc1nn(-c2nc3c(c(=O)n(CC(=O)C(C)(C)C)c(=O)n3C)n2C)c(C)c1C	none
COCC1CCN(C(=O)C2CCC(=O)N(C3CCCCCC3)C2)CC1 (configuration not stated)	none
CN1CCC2(C1)CN(CC1CCOCC1)c1ccc(C(=O)NCC(F)(F)F)cc12 (configuration not stated)	KDM5B inhibitor 35.5µM
CC(=C/c1ccccc1)/C=N/Nc1ccc([N+](=O)[O-])cc1	none
COCc1ccc2c(c1)c(OC(C)(C)C(=O)NCc1cnccn1)nn2CCC(C)C	none
COc1ccc(C(=O)NC2CCCNC2=O)cc1S(=O)(=O)N(C)C (configuration not stated)	none
Cc1ccc(NC(=O)Nc2cccn3nc(C)nc23)cc1	none
Cc1ccc(C2NC(=O)N(C)C3=C2C(=O)N(c2ccc(C)cc2)C3)cc1 (configuration not stated)	none
COC(=O)c1ccc(NC(=O)CCc2ncc(-c3ccccc3)o2)cc1	none
Cc1ccc(-c2ccc3nnc(CNC(=O)c4ccccc4F)n3n2)cc1C	KDM5B inhibitor 28µM
COc1ccc(NC(=O)c2cc(Br)c(O)c(OC)c2)cc1NC(C)=O	none
CCCc1cc(C(=O)N2CCC3(CC2)CC(=O)N(CCCOC)C3)n(C)n1	none
O=C(Nc1cccc(Cl)c1)C1CCN(c2cc(C(F)(F)F)ncn2)CC1	none
CC(C)c1nc2cc(NC(=O)NCc3ccccc3F)ccc2o1	none
O=C(NCCC(=O)N1CCCC1)c1ccccc1Cl	none
O=C(c1ccccc1)N1CCC(c2nn(-c3ccc(Cl)cc3)c(=O)[nH]2)CC1	none
COCCn1ccc2c(C3=CCOCC3)nc(-c3cccc(NC(C)=O)c3)cc21	KDM5B inhibitor 35µM
CNC(=O)c1cc2cc(-c3c(C)noc3C)nc(-c3ccccc3C)c2o1	KDM5B inhibitor 35µM
COc1ccc(NC(=O)N[C@H]2C[C@@H](C(=O)N[C@H](Cc3c[nH]c4ccccc34)C(N)=O)N(C(=O)c3cccn3C)C2)cc1	none
O=C(c1nccc2ccccc12)N1CCC(c2noc(C3CC3)n2)C1 (configuration not stated)	none
C=CCO[C@@H]1C[C@H]2C(=O)Nc3ccc(-c4ccc(F)cc4F)cc3C(=O)N2C1	none
CC1=C[C@@H](CN2CCN(c3ncccn3)CC2)[C@H](C(C)C)C[C@H]1Cc1nnc(-c2cncn2C)o1	none
C=C(CCCN(Cc1ccccc1)Cc1ccccc1)C(=O)OCC	none
Cc1cc(C)c(C)c(SC(C)C(=O)NC2CCCC2)c1C (configuration not stated)	none
CC(C)Cc1nn2c(=O)cc(CSCC(=O)Nc3cccc4ccccc34)nc2s1	none
Clc1ccccc1C1Cn2nnc(-c3noc(COc4ccccc4)n3)c2CO1 (configuration not stated)	none
CC(C)(C)OC(=O)N1CCC(c2c(C(=O)NCCc3ccccc3)cnn2-c2ccc(F)cc2)CC1	none
Cc1oc2cc(OCC(=O)Nc3ccc(F)cc3F)ccc2c(=O)c1Oc1ccccc1	none
